Experimental data as given in the supplement of paper PMC6555819.

Experiments:
Test in all cases: PBM binding z-score (relative to random genomic background probes); higher = stronger binding; sequences stand for … in GC…GCGATTGACAGCGTAGAATGAAGG
[1] = system: FXR:RXRa (NR concentration 270 nM, RXRa partner concentration 90 nM)
Summary of the method: (§1)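 Binding z-scores take random background probes as their reference. They come from custom Agilent 4×180K protein-binding microarrays incubated 1 h with ligand-free nuclear receptor dimers, with antibodies against each partner (one per run) detecting binding. Scanned fluorescence was regression-normalized.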

[2] = system: LXRa:RXRa (NR concentration 270 nM, RXRa partner concentration 90 nM)
Summary of the method: as §1

[3] = system: LXRa homodimer (NR concentration 270 nM)
Summary of the method: as §1

[4] = system: LXRb:RXRa (NR concentration 270 nM, RXRa partner concentration 90 nM)
Summary of the method: as §1

[5] = system: LXRb homodimer (NR concentration 270 nM)
Summary of the method: as §1

[6] = system: PPARa:RXRa (NR concentration 270 nM, RXRa partner concentration 90 nM)
Summary of the method: as §1

[7] = system: PPARg:RXRa (NR concentration 180 nM, RXRa partner concentration 90 nM)
Summary of the method: as §1

[8] = system: PPARg:RXRa 270nM:90nM, anti-RXR (NR concentration 270 nM, RXRa partner concentration 90 nM)
Summary of the method: as §1

[9] = system: PPARg:RXRa 30nM:10nM, anti-RXR (NR concentration 30 nM, RXRa partner concentration 10 nM)
Summary of the method: as §1

[10] = system: PPARg:RXRa 90nM:30nM, anti-RXR (NR concentration 90 nM, RXRa partner concentration 30 nM)
Summary of the method: as §1

[11] = system: PPARg:RXRa DBDmut IVT, anti-RXR (DBD mutation: RXRa K156A/R161A, NR concentration 270 nM, RXRa partner concentration 90 nM)
Summary of the method: as §1

[12] = system: PPARg:RXRa IVT, anti-PPARg (NR concentration 270 nM, RXRa partner concentration 90 nM)
Summary of the method: as §1

[13] = system: PPARg DBDmut:RXRa IVT, anti-PPARg (DBD mutation: PPARg1 K132A/R137A, NR concentration 270 nM, RXRa partner concentration 90 nM)
Summary of the method: as §1

[14] = system: PPARg DBDmut IVT, anti-PPARg (DBD mutation: PPARg1 K132A/R137A, NR concentration 270 nM)
Summary of the method: as §1

[15] = system: PPARg homodimer (NR concentration 180 nM)
Summary of the method: as §1

[16] = system: PXR:RXRa (NR concentration 270 nM, RXRa partner concentration 90 nM)
Summary of the method: as §1

[17] = system: PXR homodimer (NR concentration 270 nM)
Summary of the method: as §1

[18] = system: RARa:RXR (NR concentration 270 nM, RXRa partner concentration 90 nM)
Summary of the method: as §1

[19] = system: RARa homodimer (NR concentration 270 nM)
Summary of the method: as §1

[20] = system: RARb:RXRa (NR concentration 270 nM, RXRa partner concentration 90 nM)
Summary of the method: as §1

Sequence	PBM binding z-score [1]	PBM binding z-score [2]	PBM binding z-score [3]	PBM binding z-score [4]	PBM binding z-score [5]	PBM binding z-score [6]	PBM binding z-score [7]	PBM binding z-score [8]	PBM binding z-score [9]	PBM binding z-score [10]	PBM binding z-score [11]	PBM binding z-score [12]	PBM binding z-score [13]	PBM binding z-score [14]	PBM binding z-score [15]	PBM binding z-score [16]	PBM binding z-score [17]	PBM binding z-score [18]	PBM binding z-score [19]	PBM binding z-score [20]
AATACAGGGGCATCGTAGGCCAGAGTACGCACAG	0.565	0.874	0.0851	1.04	0.436	1.06	1.13	0.622	0.174	0.275	0.577	1.26	0.192	0.567	-0.0954	0.276	0.165	0.505	-0.245	1.48
CCTACTGGGCAACGAAAGGTCATTGATTCAGTGA	3.6	5.33	5.51	4.2	0.197	4.2	2.1	3.54	0.974	2.72	2.25	2.56	-0.412	0.102	3.81	5.18	1.89	5.49	2.52	3.96
GTACCAAGGTGAATAGGTCGTTGAGGAGTAGGCG	0.778	0.909	0.0544	0.533	-0.56	2.32	1.22	1.67	0.113	1.14	1.82	2.41	-0.447	-0.52	1.24	0.61	0.0954	1.74	0.334	1.99
AGAACGAGGGCACGCAGAGTTGATAGCAGAGTAG	1.14	0.811	-0.396	0.439	-0.647	2.54	2.51	2.28	0.386	1.35	4.1	4.09	0.653	0.16	0.313	1.55	0.0867	1.22	-0.379	2.92
CCGACTGGGGCAAAGGTTCCCATACTCAGTACGA	-0.153	-0.12	-0.431	-0.0438	-1.02	3	7.57	6.87	6.55	6.97	4.43	4.51	-0.428	-0.816	-0.0222	-0.128	-0.291	0.588	0.117	0.831
ATATGTAGGTGATCGGGTCATTCAGTTTGCGCAT	1.36	1.47	0.268	1.79	0.875	4.72	6.45	5.32	3.24	5.22	7.23	7.11	1.94	2.7	1.86	3.27	6.72	2.77	0.81	2.01
TCAGACAGGTGAATGTAACTCAGGTACGCAGTCG	0.149	0.452	0.0267	0.271	-0.401	0.789	0.834	1.72	2.99	2.36	2.43	0.904	-0.264	-0.0774	0.0893	0.012	-0.109	0.0859	-0.00412	0.652
CAAACTAGGTCACAGAGGTCAAAGTCCGTGCGTA	7.61	6.66	7.31	6.24	2.21	6.66	10.2	8.58	6.84	8.64	8.82	9.1	2.19	1.15	5.68	6.96	11.2	7.51	3.31	5.25
AGGCAAAGTTCACTAGGTAACGTAAGATTCAGCT	5.31	5.15	2.57	3.12	0.881	4.61	6.33	6.04	2.78	5.21	2.96	4.77	1.25	1.49	3.61	4.02	2.73	2.94	1.73	4.61
CCTAGTTGGTCAAGGACACACACGCTATAGGTAC	0.477	0.154	0.309	0.44	0.532	0.0552	1.12	0.49	0.287	0.489	1.07	1.39	0.248	-0.0353	0.735	0.0768	0.977	1.06	1.89	1.51
TCGAGTAGGTTACCAATGGGGCATGCAGCTTTCT	-0.0297	0.818	-0.705	0.567	-0.608	1.07	0.261	1.08	0.922	1.1	2.81	2.63	-0.851	-0.804	0.0945	0.0825	-0.874	0.433	-0.816	0.932
CGAACTAGGTCAAGGACAGTGACTCTCCGCACGC	3.47	2.28	0.349	1.58	-0.267	4.79	7.35	6.66	3.92	6.28	8.38	8.3	1.83	0.467	1.66	1.37	-0.264	2.54	0.541	3.95
ACTCGGAGGACAAAAGTCAGAGCTACGCCAGTGA	-0.293	-0.245	-0.424	-0.518	-0.302	0.347	1.41	2.68	0.796	2.08	0.176	-0.114	-1.08	-0.828	0.0197	-0.626	-0.332	-0.564	-0.279	0.928
TGACAAAGTTCAAAGGTAACGTAAGTATCCACAC	6.96	6.05	3.28	4.68	1.41	5.69	6.2	6.28	2.97	5.43	-0.278	2.4	1.51	0.842	2.31	5.44	2.44	6.2	1.36	5.01
GATACAGGGTCACGGCCAGAGTACGCGTATTGAT	7.54	5.1	-0.0336	4.33	-0.171	6.26	8.33	7.43	3.93	6.41	4.17	5.49	1.11	0.362	2.36	4.75	0.0972	6.41	0.744	4.89
AGAATGAGGTTATTAACATCAGGGAATTGCGGTC	1.93	1.61	0.0364	1.24	0.0777	2.63	1.32	1.34	0.42	0.938	2.7	2.3	0.432	0.815	0.441	1.18	0.616	1.36	0.203	1.2
TTCCCAAGGTGAAGGTCGTTGATCCCTCTGTAGA	2.26	2.23	-0.0326	1.74	-0.362	2.26	0.674	1.81	0.663	1.37	0.771	2.06	-0.218	-0.23	1.17	1.5	0.155	1.78	-0.438	2.2
CCGAGTGGGGCAAGGTTACCATAACGCACAGCCA	0.236	0.965	-0.227	0.664	-0.711	1.78	2.73	2.77	0.815	2.3	1.75	3.14	-0.586	-0.492	0.921	0.439	0.123	1.16	-0.144	1.4
CGTCCAAGCTCAAGGTCAGTGAAAGAGACTCGAA	1.45	1.33	0.213	1.25	-0.283	1.93	0.495	1.14	0.132	0.792	-0.0335	0.547	-0.701	-0.496	1.59	1.51	0.437	1.86	0.0805	3.43
CGTCCAAGGGCAGAGAGGTCAGTGAATGCCGAGT	1.75	1.84	0.628	1.59	-0.506	2.5	0.642	1.19	-0.361	0.293	0.812	1.16	-1.66	-1.28	1.16	3.43	6.33	2.56	-0.0232	3.92
TAGCCTAGGTCAGTGGGCCAGTATAGTACGCATC	0.672	0.503	-0.786	0.274	-0.999	2.11	2.47	2.57	0.337	1.47	2.3	3.72	-0.247	0.15	0.486	0.1	-0.662	0.533	-1.07	3.01
CCGACTGGGGCCTAAGGTTACCATAAGCCAGCCC	0.328	1.58	-0.169	0.716	-1.28	1.26	0.941	2.51	0.0484	1.11	-0.456	-0.247	-1.22	-1.84	0.088	0.127	-0.726	0.85	0.205	0.778
TCTCGTAGGACACGAAGGTCAGAGCTTTCCAGAG	0.999	0.907	0.334	1.08	-0.838	1.85	0.478	1.91	2.61	2.45	1.67	1.28	-0.564	-1.07	0.78	1.35	-0.171	1.75	-0.101	2.89
TAGCCTACGTCATGCGGGCCAGTATAGTGTCGGC	-0.993	-0.942	-0.548	-1.15	-0.753	-0.592	0.156	-0.778	-0.767	-0.769	-0.258	-0.361	-0.565	-0.82	-1.11	-0.921	-1.11	-0.886	-1.36	-0.527
CCTTACGGGTCACTCCAGCTTATAGCATCGGAGT	4.62	3.14	-0.000472	2.66	0.0792	4.46	2.98	3.49	0.864	2.44	2.73	2.95	0.84	0.0391	1.95	2.52	0.285	3.54	0.557	3.56
GCGACTGGGGCTAAGCAGGTTACCATAAGGTTGG	-0.407	-0.415	-0.836	-0.00625	-0.83	0.342	0.147	-0.288	-0.707	-0.68	0.815	0.343	-0.64	-1.34	-0.237	-0.0501	-0.222	0.266	-0.85	0.544
CGTACTAGGTCAAGGACAGTGAATCTCCGCACGC	3.26	2.36	0.318	1.61	0.134	3.93	6.37	5.52	2.99	4.86	7.55	7.47	2.25	1.3	2.34	1.19	0.03	2	1.16	4
CGTCAAAGTTCAACTAAGGTAACCTAAAGCACGC	7.07	6.1	4.45	4.4	2.21	5.35	5.27	5.95	2.33	4.85	0.618	2.35	0.979	1.12	5.46	6.07	4.78	5.01	2.75	5.31
CCTGCTAGGTCAATGGTCAGCAAAAGCAGCTCGC	2.97	2.15	0.13	1.33	-0.077	3.32	4.8	5.15	2.5	4.66	4.13	3.94	-0.42	-0.782	0.701	0.88	-0.358	1.49	-0.178	3.86
